Experimental data as given in PubChem BioAssay (Tox21).
Results filed as inconclusive are left out. The source made the active and inactive calls. Unless noted, calls come from the whole dose curve; as a rule, active = well fitted curve in the direction sought with a large enough effect in the repeat runs; inconclusive = weak or mixed curves; inactive = no such curve, though single readings can be large; an effect the other way counts as inactive or inconclusive.

Legend:
[1] = target: Estrogen receptor beta (Homo sapiens) (UniProt Q92731); experiment: qHTS assay to identify small molecule antagonists of the estrogen receptor beta (ER-beta) signaling pathway (AID 1259378; active = well fitted inhibition curve with a large enough effect in the signal ratio in the repeat runs, not every such curve was filed as active; the % refers to the signal ratio)
Sequence of Estrogen receptor beta (Homo sapiens) (Q92731 whole entry, looked up): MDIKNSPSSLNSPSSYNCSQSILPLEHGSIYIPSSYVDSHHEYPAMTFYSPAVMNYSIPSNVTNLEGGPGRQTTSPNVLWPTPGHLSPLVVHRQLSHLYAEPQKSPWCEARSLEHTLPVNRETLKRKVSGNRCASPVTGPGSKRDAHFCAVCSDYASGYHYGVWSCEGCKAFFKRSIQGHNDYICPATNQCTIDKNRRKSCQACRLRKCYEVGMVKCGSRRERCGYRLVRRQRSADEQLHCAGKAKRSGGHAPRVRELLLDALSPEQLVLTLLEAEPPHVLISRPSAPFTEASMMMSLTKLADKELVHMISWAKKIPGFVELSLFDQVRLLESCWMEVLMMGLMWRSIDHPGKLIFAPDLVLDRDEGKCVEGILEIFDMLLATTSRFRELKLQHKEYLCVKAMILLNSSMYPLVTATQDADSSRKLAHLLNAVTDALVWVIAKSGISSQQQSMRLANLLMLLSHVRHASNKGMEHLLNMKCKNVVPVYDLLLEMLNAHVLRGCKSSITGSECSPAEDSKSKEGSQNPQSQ
Procedure, shortened: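 ER-beta-UAS-bla HEK293T cells in 2% charcoal-stripped FBS medium treated with compound plus 1nM final 17-beta-estradiol for 16 hr at 37C. Beta-lactamase reporter read by FRET substrate fluorescence after 2 hours at room temperature.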

[2] = qHTS assay to identify small molecule agonists of the androgen receptor (AR) signaling pathway in the presence of an antagonist - cell viability counter screen (AID 1259379); note: nearly all actives have a fitted effect of over 25% in size; note: potency is the fitted concentration of half-maximal effect
Procedure, shortened: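 Cytotoxicity is assessed by CellTiter-Fluor in MDA-kb2 cells carrying an MMTV-driven luciferase reporter. Cells receive 3.0uM nilutamide plus compounds at 15 concentrations and incubate 16 hr at 37C without CO2 before fluorescence reading.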

[3] = qHTS assay to identify small molecule agonists of the estrogen receptor beta (ER-beta) signaling pathway - cell viability counter screen (AID 1259380); note: nearly all actives have a fitted effect of over 30% in size; note: potency is the fitted concentration of half-maximal effect
Procedure, shortened: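 Cytotoxicity is measured in parallel with the reporter screen: after 16 hr compound exposure at 37C and a 2 hr LiveBLAzer step, CellTiter-Glo is added to the same ER-beta-UAS-bla HEK293T wells and luminescence read after 30 min.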

[4] = qHTS assay to identify small molecule antagonists of the estrogen receptor beta (ER-beta) signaling pathway - cell viability counter screen (AID 1259382); note: nearly all actives have a fitted effect of over 55% in size; note: potency is the fitted concentration of half-maximal effect
Procedure, shortened: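 Cytotoxicity counter screen multiplexed with the beta-lactamase antagonist assay: GripTite HEK293T ER-beta-bla cells were treated 16 hr with test chemicals in the presence of 1nM 17-beta-estradiol, and viability was measured by CellTiter-Glo.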

[5] = target: Estrogen receptor (Homo sapiens) (UniProt P03372); experiment: qHTS assay to identify small molecule agonists of the estrogen receptor alpha (ER-alpha) signaling pathway in the presence of an antagonist (AID 1259383; calls by dose curve; note: top concentration of the series differs between compounds; nearly all actives have a fitted effect of over 15% in size)
Sequence of Estrogen receptor (Homo sapiens) (P03372 whole entry, looked up): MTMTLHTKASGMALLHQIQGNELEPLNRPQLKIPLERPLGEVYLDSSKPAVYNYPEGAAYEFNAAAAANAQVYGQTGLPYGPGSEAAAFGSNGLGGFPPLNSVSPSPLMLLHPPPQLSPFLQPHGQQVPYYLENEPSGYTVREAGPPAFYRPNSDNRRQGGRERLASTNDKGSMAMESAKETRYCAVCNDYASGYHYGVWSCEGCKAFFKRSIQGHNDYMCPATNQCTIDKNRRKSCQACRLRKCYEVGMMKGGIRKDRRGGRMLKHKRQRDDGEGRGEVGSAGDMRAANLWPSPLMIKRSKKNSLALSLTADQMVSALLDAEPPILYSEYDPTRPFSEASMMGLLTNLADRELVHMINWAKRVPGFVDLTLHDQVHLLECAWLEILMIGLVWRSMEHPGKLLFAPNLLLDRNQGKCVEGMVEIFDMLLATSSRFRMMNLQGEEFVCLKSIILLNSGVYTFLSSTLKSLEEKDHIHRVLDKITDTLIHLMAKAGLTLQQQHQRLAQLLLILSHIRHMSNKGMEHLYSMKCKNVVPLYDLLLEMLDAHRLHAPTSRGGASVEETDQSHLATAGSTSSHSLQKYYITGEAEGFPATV
Procedure, shortened: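 Agonist-mode confirmation in the presence of the ER antagonist ICI-182,780 at 10.0nM final. Breast-derived VM7Luc4E2 reporter cells were exposed to compounds for 22hr, and ERE-driven luciferase was quantified by luminescence.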

[6] = qHTS assay to identify small molecule agonists or antagonists of the thyroid stimulating hormone receptor (TSHR) signaling pathway - wild type cell line counter screen (AID 1259384; calls by dose curve)
Procedure, shortened: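 Wild-type Hek293 cells, 800/well, 18 h at 37C, then compound with Ro20-1724 for 30 min RT. cAMP by HTRF (cAMP-d2/anti-cAMP cryptate), 1 h RT, fluorescence read. 15 concentrations, triplicates.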

[7] = target: Thyrotropin receptor (Homo sapiens) (UniProt P16473); experiment: qHTS assay to identify small molecule antagonists of the thyroid stimulating hormone receptor (TSHR) signaling pathway (AID 1259385; calls by dose curve; note: nearly all actives have a fitted effect of over 20% in size; note: potency is the fitted concentration of half-maximal effect)
Sequence of Thyrotropin receptor (Homo sapiens) (P16473 whole entry, looked up): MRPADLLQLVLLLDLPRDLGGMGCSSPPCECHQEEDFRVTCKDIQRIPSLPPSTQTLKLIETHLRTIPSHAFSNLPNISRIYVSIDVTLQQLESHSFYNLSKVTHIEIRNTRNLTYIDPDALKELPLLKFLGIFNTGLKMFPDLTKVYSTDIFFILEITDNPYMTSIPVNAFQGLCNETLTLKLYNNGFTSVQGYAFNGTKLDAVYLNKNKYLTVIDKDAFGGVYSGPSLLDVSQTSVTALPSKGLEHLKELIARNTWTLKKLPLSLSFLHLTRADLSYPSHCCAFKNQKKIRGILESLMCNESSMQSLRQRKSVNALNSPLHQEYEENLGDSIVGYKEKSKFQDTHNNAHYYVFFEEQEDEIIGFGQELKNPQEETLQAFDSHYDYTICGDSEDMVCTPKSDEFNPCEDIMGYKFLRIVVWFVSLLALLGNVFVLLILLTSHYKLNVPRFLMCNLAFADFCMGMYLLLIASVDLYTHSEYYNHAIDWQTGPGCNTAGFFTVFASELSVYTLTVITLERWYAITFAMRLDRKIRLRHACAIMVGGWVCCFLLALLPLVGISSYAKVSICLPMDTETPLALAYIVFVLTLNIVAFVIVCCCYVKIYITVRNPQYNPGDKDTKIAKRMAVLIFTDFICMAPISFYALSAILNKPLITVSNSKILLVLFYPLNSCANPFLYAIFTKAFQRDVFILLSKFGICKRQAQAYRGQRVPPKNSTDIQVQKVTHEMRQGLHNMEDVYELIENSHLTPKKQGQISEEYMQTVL
Procedure, shortened: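 TSHR-HEK293 cells (800/well) plated 18 h, then compounds with Ro20-1724 and TSH at 1.5 ng/mL final, 30 min at room temperature. cAMP quantified by HTRF (cAMP-d2/anti-cAMP-cryptate, 1 h); 15 concentrations in triplicate.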

[8] = qHTS assay to identify small molecule agonists of the estrogen receptor alpha (ER-alpha) signaling pathway in the presence of an antagonist - cell viability counter screen (AID 1259386);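 note: cells exposed to compounds for 22 h at 37 °C before the viability read; nearly all actives have a fitted effect of over 30% in size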; note: potency is the fitted concentration of half-maximal effect
Procedure, shortened: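 Cytotoxicity was measured in parallel with the ERE-luciferase agonist screen, in the same wells. The cells were VM7Luc4E2, which endogenously express ER-alpha, and treatment was with compounds plus 10.0nM ICI-182,780 for 22hr.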

[9] = target: Progesterone receptor (Homo sapiens) (UniProt P06401); experiment: qHTS assay to identify small molecule agonists of the progesterone receptor (PR) signaling pathway (AID 1346784; calls by dose curve; note: nearly all actives have a fitted effect of over 30% in size)
Sequence of Progesterone receptor (Homo sapiens) (P06401 whole entry, looked up): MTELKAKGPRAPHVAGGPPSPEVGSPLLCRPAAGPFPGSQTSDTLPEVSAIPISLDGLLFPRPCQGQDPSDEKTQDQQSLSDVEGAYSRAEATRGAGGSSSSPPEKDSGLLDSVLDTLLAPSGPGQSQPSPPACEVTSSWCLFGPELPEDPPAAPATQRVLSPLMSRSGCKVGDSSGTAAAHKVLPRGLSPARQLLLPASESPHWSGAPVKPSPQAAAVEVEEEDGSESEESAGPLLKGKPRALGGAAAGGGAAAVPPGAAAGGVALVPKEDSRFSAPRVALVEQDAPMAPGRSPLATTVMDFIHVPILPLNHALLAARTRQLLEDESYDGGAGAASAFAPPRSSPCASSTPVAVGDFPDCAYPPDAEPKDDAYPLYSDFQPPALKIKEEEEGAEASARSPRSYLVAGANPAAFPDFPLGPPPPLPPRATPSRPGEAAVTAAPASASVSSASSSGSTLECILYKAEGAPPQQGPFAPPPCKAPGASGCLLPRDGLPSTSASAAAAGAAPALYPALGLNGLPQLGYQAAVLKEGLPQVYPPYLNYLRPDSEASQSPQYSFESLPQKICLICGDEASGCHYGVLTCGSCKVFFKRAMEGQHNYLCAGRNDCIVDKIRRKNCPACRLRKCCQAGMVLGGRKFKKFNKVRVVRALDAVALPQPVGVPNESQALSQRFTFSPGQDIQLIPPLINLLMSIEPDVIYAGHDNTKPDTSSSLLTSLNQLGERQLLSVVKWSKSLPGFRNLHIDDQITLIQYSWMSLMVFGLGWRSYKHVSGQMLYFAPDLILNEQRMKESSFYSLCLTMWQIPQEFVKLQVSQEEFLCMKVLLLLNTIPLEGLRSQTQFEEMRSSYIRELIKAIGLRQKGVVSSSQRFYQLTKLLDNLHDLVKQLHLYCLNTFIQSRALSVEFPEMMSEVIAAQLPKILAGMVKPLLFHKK
Procedure, shortened: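 Seed PR-UAS-bla HEK 293T cells (2% charcoal-stripped FBS), incubate 6 hr at 37C; add compounds in DMSO, 16 hr at 37C; add LiveBLAzer B/G substrate, 2 hr RT; read fluorescence intensity.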

[10] = qHTS assay to identify small molecule antagonists of the progesterone receptor (PR) signaling pathway - cell viability counter screen (AID 1346798); note: series mostly up to about 92 µM; nearly all actives have a fitted effect of over 50% in size
Procedure, shortened: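 Measures cytotoxicity in parallel with the PR antagonist reporter read: HEK293T PR-UAS-bla cells get compound and R5020 for 16 hr, and remaining viable cells are quantified by CellTiter-Glo luminescence.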

[11] = qHTS assay to identify small molecule antagonists of the TGF-beta/Smad signaling pathway - cell viability counter screen (AID 1346824); note: nearly all actives have a fitted effect of over 50% in size; note: potency is the fitted concentration of half-maximal effect
Procedure, shortened: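 SBE-bla HEK 293T cells, incubated overnight, then compound plus 0.25 ng/mL TGF-beta1 (stock added) for 5 hr at 37 C. Viability was read in the same wells by CellTiter-Glo luminescence after 30 min at room temperature.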

[12] = qHTS assay to identify small molecule agonists of the TGF-beta/Smad signaling pathway - cell viability counter screen (AID 1346829); note: nearly all actives have a fitted effect of over 45% in size; note: potency is the fitted concentration of half-maximal effect
Procedure, shortened: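 Tox21 qHTS format: SBE-bla HEK 293T cells treated with DMSO-dissolved compounds for 5 hr; CellTiter-Glo luminescence after 30 min at room temperature.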

[13] = qHTS assay to identify small molecule agonists of the TGF-beta/Smad signaling pathway (AID 1346859; active = well fitted activation curve with a large enough effect in the signal ratio in the repeat runs, not every such curve was filed as active; the % refers to the signal ratio; note: series mostly up to about 77 µM)
Procedure, shortened: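 Beta-lactamase reporter activity downstream of Smad binding elements was measured in stably transfected HEK 293T cells; compounds were incubated for 5 hr, substrate for 2 hr at room temperature.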

[14] = Human pregnane X receptor (PXR) small molecule agonists, qHTS cell viability counter screen (AID 1346977); note: nearly all actives have a fitted effect of over 50% in size; note: potency is the fitted concentration of half-maximal effect
Procedure, shortened: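 After a 5hr pre-incubation, PXR-Luc HepG2 cells received compounds plus positive control in DMSO and were kept 24hr at 37C. Cell viability was quantified by fluorescence from CellTiter-Fluor added for the final hour.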

[15] = Caspase-3/7 induction in HepG2 cells by small molecules, qHTS assay (AID 1346978); note: nearly all actives have a fitted effect of over 15% in size
Procedure, shortened: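 Wild-type HepG2 cells, 2,000/well, settled 5 hr at 37 C and 5% CO2, then compound-treated for 17 hr; caspase-3/7 activity read by luminescent Caspase-Glo 3/7 after 30 min at room temperature.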

[16] = target: Androgen receptor (Homo sapiens) (UniProt P10275); experiment: qHTS assay to identify small molecule agonists of the androgen receptor (AR) signaling pathway in the presence of an antagonist (AID 1259381; calls by dose curve; note: nearly all actives have a fitted effect of over 15% in size)
Sequence of Androgen receptor (Homo sapiens) (P10275 whole entry, looked up): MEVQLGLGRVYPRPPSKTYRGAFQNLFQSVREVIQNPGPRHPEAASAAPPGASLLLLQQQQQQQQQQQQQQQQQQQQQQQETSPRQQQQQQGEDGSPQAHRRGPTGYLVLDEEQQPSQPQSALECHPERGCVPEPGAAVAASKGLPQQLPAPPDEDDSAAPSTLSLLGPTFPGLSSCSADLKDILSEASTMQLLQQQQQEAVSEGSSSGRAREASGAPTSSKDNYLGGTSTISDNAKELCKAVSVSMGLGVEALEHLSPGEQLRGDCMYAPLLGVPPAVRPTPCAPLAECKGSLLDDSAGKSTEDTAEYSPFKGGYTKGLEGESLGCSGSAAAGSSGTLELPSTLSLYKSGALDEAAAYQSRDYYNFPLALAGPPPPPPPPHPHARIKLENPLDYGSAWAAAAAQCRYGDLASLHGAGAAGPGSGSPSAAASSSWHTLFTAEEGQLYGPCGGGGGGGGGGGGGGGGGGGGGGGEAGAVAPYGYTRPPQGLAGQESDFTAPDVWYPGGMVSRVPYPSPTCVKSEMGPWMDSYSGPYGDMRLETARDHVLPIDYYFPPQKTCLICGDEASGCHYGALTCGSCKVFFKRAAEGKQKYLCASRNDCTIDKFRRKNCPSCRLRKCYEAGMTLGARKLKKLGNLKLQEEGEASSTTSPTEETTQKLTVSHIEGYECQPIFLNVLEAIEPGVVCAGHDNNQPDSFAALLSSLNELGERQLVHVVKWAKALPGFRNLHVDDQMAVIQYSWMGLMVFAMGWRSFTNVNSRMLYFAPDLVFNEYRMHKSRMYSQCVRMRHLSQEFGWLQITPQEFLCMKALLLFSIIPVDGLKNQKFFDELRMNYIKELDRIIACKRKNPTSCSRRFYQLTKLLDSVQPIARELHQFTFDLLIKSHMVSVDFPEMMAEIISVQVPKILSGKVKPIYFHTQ
Procedure, shortened: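 Agonist-mode confirmation screen: human MDA-kb2 cells stably expressing luciferase under an MMTV promoter bearing AR and GR response elements, co-treated with 3.0uM nilutamide (final). Luminescence measured after 16hr compound incubation.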

[17] = target: Thyrotropin-releasing hormone receptor (Homo sapiens) (UniProt P34981); experiment: qHTS assay to identify small molecule antagonists of the thyrotropin-releasing hormone receptor (TRHR) signaling pathway (AID 1346877; active = well fitted inhibition curve with a large enough effect in the repeat runs, not every such curve was filed as active; note: potency is the fitted concentration of half-maximal effect)
Sequence of Thyrotropin-releasing hormone receptor (Homo sapiens) (P34981 whole entry, looked up): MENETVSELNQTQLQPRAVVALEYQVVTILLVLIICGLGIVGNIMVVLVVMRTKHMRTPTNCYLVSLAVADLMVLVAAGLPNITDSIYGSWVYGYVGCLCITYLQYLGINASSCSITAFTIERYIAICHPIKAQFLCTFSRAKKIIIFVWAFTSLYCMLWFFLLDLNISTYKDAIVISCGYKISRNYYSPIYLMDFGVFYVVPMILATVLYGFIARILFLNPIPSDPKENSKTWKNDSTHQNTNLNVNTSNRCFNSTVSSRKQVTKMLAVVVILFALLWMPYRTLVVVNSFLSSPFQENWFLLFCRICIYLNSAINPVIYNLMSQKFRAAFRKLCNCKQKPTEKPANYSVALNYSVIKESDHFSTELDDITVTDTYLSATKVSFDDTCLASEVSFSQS
Procedure, shortened: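 Antagonism is measured as suppression of the calcium response to 1 nM TRH in TRHR-HEK293 cells that have been dye-loaded for 2 h at 37 °C after overnight plating. Each compound is tested at 15 concentrations in triplicate.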

[18] = target: Thyrotropin-releasing hormone receptor (Homo sapiens) (UniProt P34981); experiment: qHTS assay to identify small molecule agonists of the thyrotropin-releasing hormone receptor (TRHR) signaling pathway (AID 1346891; calls by dose curve; note: potency is the fitted concentration of half-maximal effect;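 for activation: HEK293 cells expressing TRHR with calcium dye readout; series mostly up to about 58 µM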)
Procedure, shortened: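 Overnight-plated (18 h, 37 °C, 5% CO2) TRHR-Hek293 cells; 2 h calcium dye at 37 °C; compound in DMSO; 3-min kinetic fluorescence read.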

[19] = target: Progesterone receptor (Homo sapiens) (UniProt P06401); experiment: qHTS assay to identify small molecule antagonists of the progesterone receptor (PR) signaling pathway (AID 1346795; active = well fitted inhibition curve with a large enough effect in the signal ratio in the repeat runs, not every such curve was filed as active; the % refers to the signal ratio; note: potency is the fitted concentration of half-maximal effect)
Procedure, shortened: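 Screening used a GripTite HEK293T line with PR-responsive UAS-beta-lactamase. Cells were challenged with compound in the presence of 1 nM R5020 final for 16 hr at 37C; B/G FRET substrate, 2 hr room temperature, fluorescence.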

[20] = qHTS assay to identify small molecule agonists of the progesterone receptor (PR) signaling pathway - cell viability counter screen (AID 1346799; calls by dose curve; note: nearly all actives have a fitted effect of over 45% in size; note: potency is the fitted concentration of half-maximal effect)
Procedure, shortened: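 Using the same plates as the PR reporter screen, HEK293T PR-UAS-bla cells received compounds for 16 hr at 37C and were then lysed with CellTiter-Glo; luminescence was read 30 min later at room temperature.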

Measured: Potency

Cc1ccc(CCl)cc1
inactive: [1] | [2] | [3] | [4] | [5] | [6] | [7] | [8] | [9] | [10] | [11] | [12] | [13] | [14] | [15]

CCC(C)c1cc(C(C)(C)C)cc(-n2nc3ccccc3n2)c1O (stereo not drawn)
inactive: [1] | [2] | [3] | [16] | [4] | [8] | [9] | [10] | [11] | [12] | [13] | [17] | [18] | [14] | [15]

C=COCCCl
inactive: [1] | [2] | [3] | [16] | [4] | [5] | [6] | [8] | [9] | [19] | [10] | [20] | [12] | [13] | [17] | [18] | [14]

Cc1ccc(C(=O)Cl)cc1
inactive: [1] | [2] | [3] | [16] | [4] | [5] | [6] | [7] | [8] | [9] | [19] | [10] | [20] | [11] | [12] | [13] | [17] | [18] | [14] | [15]

O=[N+]([O-])c1ccc2ccc3cccc4ccc1c2c34
active: [2] 48.5 µM | [3] 30.6 µM | [8] 38.5 µM
inactive: [16] | [4] | [5] | [9] | [10] | [20] | [11] | [12] | [17] | [18] | [15]

CCCCCCCCCCCCCCCCCCn1cc[n+](C)c1
inactive: [16] | [5] | [6] | [7] | [9] | [17] | [18]
active: [2] 21.6 µM | [3] 30.5 µM | [4] 30.5 µM | [8] 60.8 µM | [19] 54.2 µM | [20] 30.5 µM | [11] 21.7 µM | [12] 48.7 µM | [14] 8.58 µM

Fc1cccc(Cl)c1CCl
inactive: [1] | [2] | [4] | [5] | [6] | [7] | [8] | [19] | [20] | [11] | [12] | [13] | [17] | [18] | [14] | [15]

COc1ccc([N+](=O)[O-])cc1O
inactive: [2] | [3] | [16] | [4] | [5] | [6] | [7] | [8] | [9] | [19] | [20] | [11] | [12] | [17] | [18] | [14] | [15]

C1CCC2CCCCC2C1 (stereo not drawn)
inactive: [1] | [2] | [4] | [5] | [8] | [9] | [19] | [10] | [20] | [11] | [12] | [17] | [18] | [14] | [15]

c1ccc(OCC2CO2)cc1 (stereo not drawn)
inactive: [1] | [2] | [4] | [6] | [7] | [8] | [9] | [19] | [10] | [20] | [12] | [13] | [14] | [15]

CC(=O)c1ccc(-c2ccccc2)cc1
inactive: [2] | [3] | [16] | [4] | [5] | [7] | [8] | [10] | [20] | [12] | [14] | [15]

OC(c1ccc(Cl)cc1)(c1ccc(Cl)cc1)C(Cl)(Cl)Cl
inactive: [1] | [3] | [5] | [6] | [8] | [20] | [11] | [12] | [14]
active: [7] 68.6 µM

[CH3][Hg][Cl]
inactive: [16] | [4] | [5] | [6] | [8] | [10] | [11] | [12] | [15]
active: [2] 21.6 µM | [3] 60.9 µM | [7] 17.2 µM | [17] 30.1 µM | [18] 17.3 µM

ClC1=C(Cl)[C@]2(Cl)[C@@H]3[C@@H](Cl)[C@H](Cl)C[C@@H]3[C@@]1(Cl)C2(Cl)Cl
inactive: [2] | [3] | [16] | [4] | [5] | [8] | [9] | [19] | [20] | [12] | [13] | [17] | [18] | [14] | [15]

COc1cccc(C(=O)CCN[C@@H](C)[C@H](O)c2ccccc2)c1
inactive: [1] | [3] | [4] | [7] | [8] | [19] | [11] | [12] | [17] | [18] | [15]
active: [14] 29.8 µM

CC(=O)OC1(c2ccccc2)CCN(CCc2ccccc2)CC1
active: [2] 70.3 µM
inactive: [1] | [4] | [7] | [9] | [19] | [10] | [20] | [11] | [12] | [13] | [17] | [18] | [15]

CN(CCCC(O)c1cccnc1)N=O (stereo not drawn)
inactive: [2] | [3] | [16] | [4] | [5] | [6] | [7] | [8] | [9] | [10] | [20] | [12] | [13] | [17] | [18] | [14] | [15]
